# Shown are actives, neighbours in structure and some others; about 8.9% of the full set was active somewhere.
# MCF10A rerep – DNA re-replication induction in MCF 10a cells; 350,000 tested, 2.9% active; Potency, µM (series often up to 46.1 µM), inactives show top-dose activity, positive = re-replication, usual class: activators; AID 624296; MCF 10A DNA re-replication, Hoechst nuclear intensity, 48 h; note: potency is the fitted concentration of half-maximal effect; % of control where 0% means no effect; nearly all actives have a fitted effect of over 50% in size
# DRD3 agonist – agonists of human D3 dopamine receptor; D3R DiscoveRx beta-arrestin cells, luminescence, 90 min; max activation, %; 410,000 tested, 0.58% active; AID 652048; in the data active = max activation above about 30%; note: 0% is about no effect
# Target sequence (P35462 whole entry, looked up): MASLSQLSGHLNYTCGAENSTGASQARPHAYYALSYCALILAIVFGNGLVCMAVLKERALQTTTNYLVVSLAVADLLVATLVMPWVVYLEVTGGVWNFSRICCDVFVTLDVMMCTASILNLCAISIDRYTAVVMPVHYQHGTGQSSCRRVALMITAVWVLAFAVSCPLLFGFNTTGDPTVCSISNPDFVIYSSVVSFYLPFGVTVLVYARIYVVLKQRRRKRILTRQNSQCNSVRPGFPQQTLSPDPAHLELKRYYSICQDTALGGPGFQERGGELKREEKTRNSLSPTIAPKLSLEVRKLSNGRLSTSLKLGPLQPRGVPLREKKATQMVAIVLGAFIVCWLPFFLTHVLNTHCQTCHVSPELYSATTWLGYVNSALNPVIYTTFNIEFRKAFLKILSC
#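 Agonist-mode cell screen: cells plated at 1500/well and incubated overnight at 37 °C, then exposed to library compounds for 90 min at 37 °C. Detection reagent was added for 30–60 min at room temperature, and luminescence was read.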
# SW480 rerep – inducers of DNA re-replication in SW480 colon cancer cells | SW480 DNA re-replication, Hoechst DNA content imaging, 48 h | Potency, µM (titrated, usually from 46.1 µM), inactives show at the top dose re-replication activation, hits mostly activators | 340,000 tested, 1.8% active | AID 624297; note: potency is the fitted concentration of half-maximal effect; % of control where 0% means no effect; nearly all actives have a fitted effect of over 55% in size
#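 DNA re-replication was detected as more nuclei of elevated Hoechst intensity after 48 hr exposure to compound (23 nL pinned per well of 250 cells).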
# KB-3-1 cytotox – KB-3-1 parental cell cytotoxicity | AID 1347075 | 400,000 tested, 1.4% active | KB-3-1 viability, CellTiter-Glo ATP luminescence, 72 h | Potency, µM (titrated, usually from 46.1 µM), hits mostly cytotoxic; note: potency is the fitted concentration of half-maximal effect; % is set by controls: 0 for no effect and ±100 for the full control effect; nearly all actives have a fitted effect of over 60% in size
#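 Parental KB-3-1 viability, qHTS format: 72 h compound exposure, 37 °C; CellTiter-Glo; media-only wells and DMSO plates as controls; concentration-effect fits on corrected data.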
# DRD3 antagonist – D3 dopamine receptor (human) antagonism; P35462; D3R cells, DiscoveRx beta-arrestin luminescence, antagonist mode; active compounds read low; max response, negative = inhibition, %; 360,000 tested, 2.5% active; AID 652054; in the data active = max response below about -50%; inconclusive = no clear call, values can overlap the other calls; note: % is set by controls: 0 for no effect and ±100 for the full control effect
#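 Cells expressing the human receptor were seeded at 1500 cells/well, incubated overnight at 37 degrees C in 5% CO2, then exposed to library compounds with dopamine controls for 90 minutes at 37 degrees C before luminescent detection.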
# KB-V1 cytotox – kills drug-selected multidrug resistant KB-V1 cells; KB-V1 MDR cells viability, CellTiter-Glo, 72 h; AID 1347076; Potency, µM (highest dose often 46.1 µM), usual class: cytotoxic; 400,000 tested, 3.4% active; note: potency is the fitted concentration of half-maximal effect; % is set by controls: 0 for no effect and ±100 for the full control effect; nearly all actives have a fitted effect of over 60% in size
#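 Cytotoxicity via CellTiter-Glo luminescence after 72 h compound exposure at 37 degrees C. Cells: drug-selected KB-V1 line, DMEM phenol-red free plus 10% FBS. Compounds tested at multiple concentrations; normalized data fitted to concentration-effect curves.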
# * hit, by the source's call; i = inactive; ? = inconclusive; . = no result given; ! = repeats disagree; [ ] = another dose, or the depositor's remark. Unless noted, calls come from the whole dose curve; as a rule, active = well fitted curve in the direction sought with a large enough effect; inconclusive = small, poorly fitted or top-dose-only effect, or another doubt; inactive = no such curve, though single readings can be large; an effect the other way counts as inactive or inconclusive.
SMILES,MCF10A rerep,DRD3 agonist,SW480 rerep,KB-3-1 cytotox,DRD3 antagonist,KB-V1 cytotox
Cc1cc2oc(=O)cc(CN3CCN(c4ccccc4)CC3)c2cc1Cl,.,5,.,i,14,i
Cc1cccc(OCCN2C(=O)C(=O)c3cccc(C)c32)c1,-1%,-21,-5%,i,-12,i
FC(F)(F)c1nnc2c(Sc3ccccc3)nc3ccccc3n12,?,6,?,12µM*,28,?
CCCN1CCC(C(=O)NC(c2ccc(Cl)cc2)c2ccsc2)CC1 (stereo not drawn),.,-14,.,?,-56*,?
O=C(O)CCSc1nnnn1-c1ccccc1,8%,4,-1%,i,-14,i
COc1cc(C(=O)NCC(c2ccco2)N2CCCC2)ccc1OCc1ccc(Cl)cc1Cl (stereo not drawn),18µM*,-2,?,i,?,?
O=C(NCc1ccccc1)C(=O)Nc1c2c(nn1-c1ccccc1)CSC2,.,-9,.,i,.,i
OCC1(CCc2ccccc2)CCN(C/C=C/c2ccccc2)CC1,-23%[9.22 µM],-23,?,i,-54*,i
CCc1ccccc1NC(=O)CC(C)n1nc(C)cc1C (stereo not drawn),.,8,.,i,.,i
CCC(=O)OCCNc1cc(Sc2nc3ccccc3[nH]2)c2nonc2c1[N+](=O)[O-],1.3µM*,-6,10µM*,23µM*,-116*,i
CCOC(=O)C1(Cc2ccccc2C(F)(F)F)CCN(CC2CC2)CC1,13%,-22,-3%,i,7,i
O=C(Oc1ccc(Cl)c2cccnc12)N1CCCCC1,-12%,3,-2%,i,19,i
CCN/N=C(\Cc1nc2ccccc2[nH]1)c1ccccc1,21µM*,-5,16%,i,-12,i
Cn1c(Cn2c(=O)sc3ccccc32)nnc1SCC(=O)NCc1ccccc1,4%,-9,9%,i,-63*,i
O=C(Nc1ccc(Nc2ccccc2)cc1)c1c(Cl)cccc1Cl,23µM*,3,1%,i,-12,i
C#C[C@]1(OC(C)=O)CCC2C3CCC4=CC(=O)CC[C@@H]4C3CC[C@@]21C (stereo partly drawn),10%,13,-2%,?,5,9.2µM*
COc1ccc(-n2c(Cc3cccs3)nnc2SCC(=O)Nc2ccc3c(c2)OCCO3)cc1,19%,22,15%,i,14,?
COc1ccc(CN2C(=O)C(Cc3ccccc3)Nc3ncnc(N4CCN(c5ccccc5)CC4)c32)cc1 (stereo not drawn),-6%,-47,9%,i,-111*,i
COc1cc(N(C)C)c(OC)cc1C=O,.,.,.,i,.,i
O=C(O)c1ccc(N/N=C/c2ccc(-c3ccc(Br)cc3)o2)cc1,?,7,21µM*,i,-2,i
COc1cccc(Cn2c(SCC(=O)N3CCN(c4ccc(F)cc4)CC3)nc3ccccc32)c1,.,-4,.,i,.,i
CCn1c(C(=O)N2CCC(C(=O)N3CCN(c4cc(C)ccc4C)CC3)CC2)cc2sccc21,.,-3,.,i,.,i
C=CCNCCCCOc1ccccc1-c1ccccc1,?,-38,14%,i,-93*,i
Brc1ccc2oc3c(N4CCOCC4)ncnc3c2c1,12%,6,-4%,i,2,16µM*
CC(CN(C)Cc1ccccc1)OC(=O)c1ccc2c(c1)OCCO2 (stereo not drawn),0%,0,15%,i,-77*,i
SMILES,MCF10A rerep,DRD3 agonist,SW480 rerep,KB-3-1 cytotox,DRD3 antagonist,KB-V1 cytotox
C/C(=N\NC(=O)Cc1ccc(Cl)cc1)c1ccccc1O,5%,-17,15µM*,?,-8,?
COCc1nnc(NS(=O)(=O)c2ccc([N+](=O)[O-])cc2)s1,0%,-3,-21%,i,-58*,i
CCOc1ccc(OCCN(C)Cc2ccccc2)cc1,6%,-4,-1%,i,-83*,i
CC(C)=CCC12Oc3cc(O)ccc3C1(O)Oc1cc(O)c([C@H]3C=C(C)CC(c4ccc(O)cc4O)[C@H]3C(=O)c3ccc(O)cc3O)c(O)c1C2=O (stereo partly drawn),?,-44,-18%,i,-52*,?
CC(C)Oc1ccc(C(=O)Nc2ccc3oc(-c4ccncc4)nc3c2)cc1,.,5,.,?,.,i
CCc1oc2ccccc2c1C(=O)c1cc(Br)c(O)c(Br)c1,7.3µM*,-17,-1%,i,16,i
CCOc1cc(C(=O)OCC(=O)Nc2cccc(S(=O)(=O)NC3=NCCCCC3)c2)cc(OCC)c1OCC,8%,-6,-1%,i,5,8.2µM*
Cc1nc(N2CCN(Cc3ccc(Cl)cc3)CC2)c2oc3ccccc3c2n1,?,-11,6%,i,25,?
COc1cc(OC)c2c(-c3ccccc3)cc(=O)oc2c1C(CCN1CCCCC1)c1ccc2c(c1)OCO2 (stereo not drawn),1%,-30,-2%,i,?,i
CCSc1nc(-c2ccccc2)c2cc(Cl)ccc2n1,4%,2,-1%,i,16,i
OC(CC#CCN1CCCC1)(c1ccccc1)c1ccccc1,0%,-23,5%,i,-4,i
Cc1coc2c(C)c3oc(=O)c(CCC(=O)N4C[C@H]5C[C@@H](C4)c4cccc(=O)n4C5)c(C)c3cc12,14%,35*,-4%,i,3,i
CCC(C)N(C(=O)COC(=O)c1ccc(N)c([N+](=O)[O-])c1)C1CCS(=O)(=O)C1 (stereo not drawn),.,-2,.,i,38,i
NS(=O)(=O)c1ccc(-c2ccc(C=O)o2)cc1,-4%,-4,-3%,i,5,i
Cc1ccccc1Cn1cc(CCC(=O)NC(C)c2ccccc2)c2ccccc21 (stereo not drawn),.,-11,.,.,.,.
CC1(C)CC(=O)C2=C(C1)NC(Nc1nc3ccccc3o1)=NC2c1cccnc1 (stereo not drawn),.,.,.,i,.,i
CCOc1ccc(NC(=O)NC(CC)Cn2nnc3ccccc3c2=O)cc1 (stereo not drawn),.,-1,.,i,.,i
CC1(C(=O)NS(=O)(=O)c2cccc(OC(F)F)c2)CCN1C(=O)c1cccc(F)c1 (stereo not drawn),.,-6,.,i,-6,i
CC(=O)NCCNC(=O)C1(C)Cc2c(-c3cccc(C(F)(F)F)c3)ccnc2O1 (stereo not drawn),.,2,.,i,22,i
O=C(NCc1ccccc1)C(c1ccccc1)N(Cc1ccc2c(c1)OCO2)C(=O)Cc1cccs1 (stereo not drawn),?,1,5%,i,28,13µM*
CN(C)c1ccc(C(=C2C=CC(=[N+](C)C)C=C2)c2ccc(N(C)C)cc2)cc1,3%,-13,?,2.6µM*,.,i

# Assay outcomes as filed in PubChem.
